This note sets out measurements from PubChem BioAssay AID588651 (The Scripps Research Institute Molecular Screening Center, 2011).

Values without a mark were called inactive. Calls of active or inactive are those of the source. Cut-off read from the data, not from the text of the source: active = inhibition above about 65%; inactive = the rest.

The subject of the test is Fam108b. The experiment in a line: Fam108b inhibition by ABPP, late-stage follow-up, biochemical, gel-based ABPP, recombinant soluble Fam108b, HTS hits, complex proteome (AID 588651).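 Note: Fam108b spiked into mouse brain membrane proteome.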 The following applies: FP-rhodamine labeling in proteome, at 20 µM, stronger effect = higher value.
On to `Clc1ccccc1C(c1ccccc1)(c1ccccc1)n1ccnc1`, for which the inhibition was 0%. As for `COc1cc2cc(C(=O)NN=Cc3ccccc3Cl)[nH]c2cc1OC`, the inhibition was 10%.

In the case of `O=C1c2ccccc2-c2onc3ccc(NCCCn4ccnc4)c1c23`, the inhibition is 0%. Regarding `CC(C)(C)c1nc2scc(-c3cccs3)c2c(=O)o1`, the inhibition is 80% (active). Turning to `Nc1cc(C(=O)O)c(N)c2c1C(=O)c1ccccc1C2=O`, the inhibition is 0%.

For the compound `Cn1c2ccccc2c2cc(C=NNC(=O)c3cc(O)ccc3O)ccc21`, the inhibition is 80% (active). Regarding `Nc1c(S(=O)(=O)c2cccc(Cl)c2)c2nc3ccccc3nc2n1N=Cc1ccc(O)c(O)c1`, the inhibition is 75% (active).

As to `CCc1ccc(S(=O)(=O)/N=C2\C=C(Nc3cccc(C(=O)O)c3)C(=O)c3ccccc32)cc1`, the inhibition was 0%.

As to `CN(c1ccccc1)S(=O)(=O)c1ccc(NC(=O)c2ccc(-c3ccccc3)cc2)cc1`, the inhibition is 40%. Turning to `CCNc1ccc2noc3c2c1C(=O)c1ccccc1-3`, the inhibition is 0%. Take `O=C(CCCSc1ccccc1)Nc1nc(-c2ccco2)c(-c2ccco2)s1`: the inhibition was 0%. To `COc1cc2c(cc1NC(=S)Nc1cccc(C(F)(F)F)c1)oc1ccccc12` belongs 20%; to `COc1ccc2oc(=O)c(-c3csc(Nc4cccc(O)c4)n3)cc2c1`, 0%; to `CCc1ccc(S(=O)(=O)N=C2C=C(Sc3ncn[nH]3)C(=O)c3ccccc32)cc1`, 60%.

Turning to `CCOc1cc(/C=C2\C(=O)N(c3nc(-c4ccc(Br)cc4)cs3)N=C2c2ccccc2)ccc1O`, the inhibition is 70% (active). Regarding `Nc1ccc2nc(-c3cccc(-c4nc5ccc(N)cc5[nH]4)c3)[nH]c2c1`, the inhibition is 30%.

Take `Cc1nc2scc(-c3ccccc3)c2c(=O)o1`: the inhibition was 80% (active). With `COc1cccc2c1C(=O)c1c(O)c3c(c(O)c1C2=O)C[C@@](O)(C(=O)CO)C[C@@H]3O[C@H]1C[C@H](N)[C@H](O)[C@H](C)O1`, the inhibition was 0%.

On to `COc1cccc(C=NNc2nc(Nc3ccc([N+](=O)[O-])cc3)nc(N3CCCC3)n2)c1O`, for which the inhibition is 65% (active). As for `Cc1nc2scc(-c3ccc(Cl)cc3)c2c(=O)o1`, the inhibition was 95% (active). With `COc1cc2c(cc1NC(=O)Nc1ccccc1)oc1ccccc12`, the inhibition was 0%. Consider `Oc1oc(-c2ccccc2Br)nc1C=Nc1ccccn1`, for which the inhibition was 90% (active). For `COc1ccc(-c2csc3nc(-c4ccccc4OC)oc(=O)c23)cc1`, the inhibition is 80% (active). The same measure for `Nc1cc2nsnc2cc1Br`: 0%; for `Brc1ccc(-c2csc(Nc3nc(-c4ccc(Br)cc4)cs3)n2)cc1`: 50%; for `O=[N+]([O-])c1ccc(NN=Cc2c[nH]c3ccccc23)c(S(=O)(=O)Nc2ccc(Cl)cc2)c1`: 0%. With `COc1cccc(C=NNC(=O)c2[nH]c(C)c(C(=O)NN=Cc3cccc(OC)c3O)c2C)c1O`, the inhibition was 75% (active). `O=C(Nc1ccc(-c2csc(Nc3cccc(C(F)(F)F)c3)n2)cc1)c1cccc(C(F)(F)F)c1`: the inhibition was 95% (active).

Turning to `Oc1c(Cl)cc(Cl)c(Cl)c1Cc1c(O)c(Cl)cc(Cl)c1Cl`, the inhibition is 0%. Take `O=C(Nc1ccc(-c2csc(Nc3ccc(Cl)cc3)n2)cc1)c1cccc(C(F)(F)F)c1`: the inhibition was 95% (active). The same measure for `O=C1C(Cl)=C(Nc2ccc3cn[nH]c3c2)C(=O)c2ccccc21`: 0%; for `O=C(NN=Cc1ccc(O)cc1)c1cccc(NN=Cc2ccc(O)cc2)c1`: 60%. Turning to `CCc1cc(C(Cc2ccc3ccccc3n2)=NO)c(O)cc1O`, the inhibition was 0%.

As for `COc1cccc(-n2c(SCc3cc(=O)oc4cc(O)c(O)cc34)nc3ccccc3c2=O)c1`, the inhibition is 10%.

The inhibition is the change of the read-out against control, counted positive when it falls.
